PostGolgi yeast: growth inhibition of a yeast mutant, post-Golgi transport screen; post-Golgi transport phenotypic cell assay; 98,000 tested, 0.9% active; inhibition, % at 10 µM;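 note: yeast cells grown in 1536-well plates; yeast grown about 18 h at 30C before absorbance read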
CYP2C9 activ: increases human cytochrome P450 2C9 activity; 96,000 tested, 1.4% active; activation factor at 5 µM; recombinant CYP2C9, luciferin-H conversion, luminescence; active compounds read high; factor 1 = untreated enzyme, 0 = blocked; P11712; AID 1024;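 active = activation factor of 2 or more for CYP2C9 at a 5 µM dose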;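 note: 0 = sulfaphenazole-blocked wells and 1 = vehicle-only wells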
CYP2C19 inhib: blocks human cytochrome P450 2C19; P33261; CYP2C19 Supersomes, luciferin-H EGE luminescence, 30 min; inhibition, % at 5 µM; 96,000 tested, 21% active; AID 778;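 active = CYP2C19 inhibition above a set limit at 5 µM in the primary screen, cut at about 50% in these data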;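 note: plate controls were negative control wells for no effect and 2.5 mM tranylcypromine positive control for full effect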
Target sequence (P33261 whole entry, looked up): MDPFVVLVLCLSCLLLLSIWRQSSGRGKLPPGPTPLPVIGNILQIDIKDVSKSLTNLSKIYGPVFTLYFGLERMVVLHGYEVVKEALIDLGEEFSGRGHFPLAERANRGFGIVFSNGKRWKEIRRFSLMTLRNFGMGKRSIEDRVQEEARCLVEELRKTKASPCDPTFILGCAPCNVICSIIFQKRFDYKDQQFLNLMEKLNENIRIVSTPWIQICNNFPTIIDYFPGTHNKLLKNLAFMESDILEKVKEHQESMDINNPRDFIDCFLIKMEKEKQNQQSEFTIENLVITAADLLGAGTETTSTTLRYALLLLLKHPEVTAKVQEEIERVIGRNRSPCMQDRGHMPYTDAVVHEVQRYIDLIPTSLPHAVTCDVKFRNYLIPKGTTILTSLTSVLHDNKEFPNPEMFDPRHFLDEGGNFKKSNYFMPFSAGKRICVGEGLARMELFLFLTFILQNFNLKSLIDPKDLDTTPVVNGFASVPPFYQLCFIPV
CYP2C19 act: increases human CYP2C19 enzyme activity | 96,000 tested, under 10 active | activation factor at 5 µM | recombinant CYP2C19, luciferin-H EGE luminescence; active compounds read high; 0 = fully inhibited enzyme, 1 = untreated enzyme | AID 1025;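 active = activation factor of at least 2 at 5 µM in the primary screen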;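 note: 0 = wells with 2.5 mM tranylcypromine and 1 = vehicle-only wells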
PostGolgi ctrl: yeast control strain growth, post-Golgi counter-screen | efflux-deficient yeast background strain, growth absorbance A615, 16 h | inhibition, % at 10 µM | 98,000 tested, 5% active
CYP2C9 inh: inhibitors of human CYP2C9 | P11712 | CYP2C9 Supersomes, luciferin-H conversion, luminescence | inhibition, % at 5 µM | 96,000 tested, 20% active | AID 777;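 active = blocking of liver enzyme CYP2C9 beyond about 50% at 5 µM, limit read from the data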
Numbers without * were called inactive; . = no result given. Shown are actives, neighbours in structure and some others; about 32% of the full set was active somewhere. Cut-off read from the data, not from the text of the source, unless noted: active = inhibition above about 30%; inactive = the rest.

SMILES	PostGolgi yeast	CYP2C9 activ	CYP2C19 inhib	CYP2C19 act	PostGolgi ctrl	CYP2C9 inh
Cc1ccc(C)c(N2CCN(CCCNC(=O)Cn3cc4c(n3)CCCCC4)CC2)c1	2.2	1	27.5	0.7	12.1	0.0
CC1(C(=O)CSc2n[nH]c(-c3ccccc3Cl)n2)CCC(=O)O1 (centres undefined)	-3.8	1	24.6	0.8	-5.2	-4.5
CC(=O)Nc1cc(S(=O)(=O)Nc2cccc(C)c2)c(C)cc1C	-13.7	1.6	64.9*	0.4	0.6	-56.5
CCOC(=O)c1c(C)[nH]c(C(=O)Cn2c(=O)c3c(ncn3CC)n(Cc3ccccc3)c2=O)c1C	-9.3	.	.	.	7.3	.
CC(C)Cn1c(SCc2nnc(-c3cccs3)o2)nc(O)cc1=O	4.2	0.3	24.5	0.8	12.8	74.8*
C=CCn1c(SCC(=O)Nc2ccccc2)nc2scc(-c3cccs3)c2c1=O	6.1	0	83.0*	0.2	-0.3	99.5*
O=C(O)CCC(=O)OCC1CCCO1 (centres undefined)	-12.8	1	0.2	1	9.7	3.2
CCS(=O)(=O)N1CCN(C(=O)c2ccccc2)CC1	-5.2	1	39.2	0.6	3.0	3.4
O=C(OCCN1C(=O)c2ccccc2C1=O)c1cnccn1	2.5	0.9	9.4	0.9	2.0	9.0
C=CCn1c(CCCOc2ccc(Cl)cc2Cl)nnc1SCC(=O)Nc1nccs1	22.7	1.1	-9.1	1.1	1.3	-6.9
CC(=O)C1=C(C)Nc2ncnn2C1c1cccc(OCc2ccccc2)c1 (centres undefined)	0.4	1.1	11.3	0.9	9.6	-13.2
C=CCNc1nc(N2CCCCC2)c(C#N)c2c1CN(Cc1ccccc1)CC2	3.3	0.1	61.6*	0.4	17.5	90.3*
O=C(NC1(C(F)(F)F)NC(=O)N(CC2CCCCC2)C1=O)c1ccco1 (centres undefined)	22.9	0.7	18.2	0.8	7.1	30.8
COc1ccccc1C(=O)n1nc(-c2ccccc2)nc1NCc1ccco1	-3.1	0.4	61.3*	0.4	14.4	59.3*
O=C(C1CCN(S(=O)(=O)N2CCC3(CC2)OCCO3)CC1)N1CCOCC1	7.8	1	2.1	1	-3.4	-2.8
COc1ccc(C(c2nnnn2CCc2ccccc2)N2CCN(C3CCCC3)CC2)cc1 (centres undefined)	2.6	1.1	-18.0	1.2	-9.8	-6.7
CCOC(=O)CCSc1nc2c(c(C(F)(F)F)c1C#N)CCC2	-5.3	0.3	77.6*	0.2	11.1	67.2*
Cc1c(C(=O)Oc2cccc3ccccc23)cnn1-c1ccccc1	9.5	0.6	67.2*	0.3	6.6	40.1
CCCCSc1nc2c(c(=O)[nH]c(=O)n2C)n1CCc1ccccc1	.	1	-0.1	1	.	2.1
COc1cc(-c2nnc(-c3ccc(S(=O)(=O)c4ccccc4)cc3)o2)cc(OC)c1OC	-8.0	0.4	61.4*	0.4	-2.5	60.9*
Cc1ccc(OCC(=O)N2CCC(N3CCCCCC3)CC2)cc1	-2.4	1.1	-1.1	1	34.6*	-8.3
CCOc1ccccc1NC(=O)c1ccc(Cl)c(NC(=O)CC(c2ccccc2)c2ccccc2)c1	-16.4	0.2	50.7*	0.5	2.0	79.8*
Cc1cccc2cc3c(N)c(C(=O)Nc4ccc(N5CCOCC5)cc4)sc3nc12	-0.7	0.6	33.1	0.7	41.0*	36.5
CCOC(=O)CC(=O)CSc1nnc2sc3ccccc3n12	3.9	2.3*	8.8	0.9	0.7	-131.6
Cc1cccc(OC2(c3ccccc3)OC(=O)c3ccccc32)c1C (centres undefined)	-2.1	0.2	44.3	0.6	14.9	82.6*
SMILES	PostGolgi yeast	CYP2C9 activ	CYP2C19 inhib	CYP2C19 act	PostGolgi ctrl	CYP2C9 inh
Fc1ccc(Cn2nnnc2C(c2ccc(Cl)cc2)N2CCSCC2)cc1 (centres undefined)	-8.0	0.3	94.2*	0.1	18.1	69.4*
CCN1CCN(Cc2nc3c(c(=O)n(C)c(=O)n3C)n2C(C)C(C)=O)CC1 (centres undefined)	15.8	0.7	68.1*	0.3	-20.8	32.0
O=C(Cc1nc2ccccc2s1)c1ccc(O)cc1O	-6.2	1	29.9	0.7	3.7	3.3
COc1ccc(Cn2nnnc2C(c2cccs2)N2CCCCCC2)cc1 (centres undefined)	3.2	0.1	99.6*	0	17.8	91.8*
Cn1cnnc1SCNC(=O)C(F)(F)F	14.1	0.7	-3.4	1	15.6	25.3
COc1cccc(C2CC(=O)Nc3cc(OC)c(OC)c(OC)c32)c1OC (centres undefined)	0.0	0.5	63.0*	0.4	-2.3	47.1
Cc1ccc(-c2nnn(CC(=O)Nc3ccccc3-c3ccccc3)n2)c(-n2cnnn2)c1	-14.1	0.5	35.9	0.6	9.8	52.2*
COc1cccc(NC(=O)CSc2nc3c(c(-c4ccco4)c2C#N)CCCC3)c1	-1.1	0.5	11.9	0.9	-0.7	52.8*
COc1ccc(/C=N/NC(=O)C(=O)N2CCN(c3ccccc3OC)CC2)cc1	-0.3	0.6	6.9	0.9	2.0	35.5
CCOc1ccc(NC(=O)C2CC=CCC2C(=O)O)cc1 (centres undefined)	8.1	1.1	-8.2	1.1	3.7	-7.8
CN(CC(=O)NC1CCCCCCC1)S(=O)(=O)c1cccc2cccnc12	-0.6	1.1	75.3*	0.2	9.4	-10.2
CCC(=O)N(Cc1cc2cc(C)c(C)cc2[nH]c1=O)C1CCCCC1	-0.8	0.3	80.6*	0.2	8.2	69.2*
CS(=O)(=O)N1CCC(C(=O)Nc2ccccc2Sc2ccccc2)CC1	3.4	0.8	25.7	0.7	7.8	18.0
COc1ccc(C(C(=O)NC2CCCCC2)N(C(=O)c2sc(C)nc2C)c2ccc(C(C)=O)cc2)cc1 (centres undefined)	-3.1	0.9	5.3	0.9	-9.3	5.4
O=C(Cc1ccccc1)Nc1nc(-c2cccs2)cs1	-7.6	0.6	48.6	0.5	-1.4	44.1
NC(=O)c1ccccc1NS(=O)(=O)c1ccccc1	-6.1	2.3*	25.1	0.7	-2.4	-133.2
O=C(CSc1nnc(-c2ccc(Br)cc2)o1)N1CCN(C(=O)c2ccco2)CC1	5.4	0.9	7.8	0.9	4.5	11.1
O=C(CC(O)(c1ccccc1)C(F)(F)C(F)F)c1cccs1 (centres undefined)	-1.6	0.8	33.7	0.7	8.1	17.1
CCOC(=O)COc1ccccc1-c1ccno1	4.8	0.9	39.2	0.6	-10.8	10.8
CCOC(=O)Cc1csc(NC(=O)CCNS(=O)(=O)c2ccc3c(c2)CCC(=O)N3)n1	-0.7	0.4	8.3	0.9	15.1	55.9*
Clc1ccccc1-c1ccc(/C=N/n2cnnc2)o1	3.4	1	61.6*	0.4	11.5	3.2
CC1CCCC(NC(=O)c2ccc3c(c2)N(Cc2ccccc2)C(=O)CS3=O)C1C (centres undefined)	-4.8	0.2	41.8	0.6	1.6	76.3*
CCn1c(CNc2ccc(C)cc2C)nnc1SCC(=O)N1CCCc2ccccc21	4.2	0.6	86.4*	0.1	7.3	41.0
